# Measured values from PubChem BioAssay (NCI).
# The panel holds about 79,000 compounds, 15% with a hit somewhere; the sample as a whole holds those more often. Unmarked numbers belong to inactive results. Calls of active or inactive are those of the source. No stated cut-off is given here; in the data, active means growth inhibition above about 70%; inactive means the rest.
# Experiments:
# [1] = NCI Yeast Anticancer Drug Screen. Data for the rad50 strain (AID 155);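 further: 0% = growth of vehicle-only cultures of the same strain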; details: S. cerevisiae rad50 strain growth inhibition, stronger effect = higher value
# Outline: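 Readout: growth inhibition relative to vehicle-treated cultures. Compound exposure was carried out in a genetically defined yeast strain deficient in DNA damage repair.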
# [2] = NCI Yeast Anticancer Drug Screen. Data for the mec2-1 strain (AID 157); details: S. cerevisiae mec2-1 strain, stronger effect = higher value
# Outline: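 Mutant yeast (mec2-1) grown with compound; growth inhibition relative to vehicle control reported.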
# [3] = NCI Yeast Anticancer Drug Screen. Data for the sgs1 mgt1 strain (AID 161);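 further: 0% = growth of cultures given vehicle only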; details: S. cerevisiae sgs1 mgt1 strain, stronger effect = higher value
# Outline: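 Percent growth inhibition was derived by comparing compound-exposed mutant yeast with vehicle-exposed cultures. The strain carries alterations in DNA damage repair.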
# [4] = NCI Yeast Anticancer Drug Screen. Data for the cln2 rad14 strain (AID 165);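 further: 0% = growth equal to vehicle treated cultures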; details: S. cerevisiae cln2 rad14 strain, stronger effect = higher value
# Outline: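 Readout is yeast growth inhibition versus vehicle-treated controls, using a strain with cln2 and rad14 alterations exposed to compound.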
# [5] = NCI Yeast Anticancer Drug Screen. Data for the bub3 strain (AID 167); details: S. cerevisiae bub3 mutant strain, stronger effect = higher value
# Outline: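 Readout: yeast growth inhibition, expressed relative to vehicle-only wells. The test organism is a mutant strain from a panel with lesions in DNA repair or checkpoint genes.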
# [6] = NCI Yeast Anticancer Drug Screen. Data for the mlh1 rad18 strain (AID 175); details: S. cerevisiae mlh1 rad18 strain growth inhibition, stronger effect = higher value
# Outline: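 Genetically defined yeast (DNA repair-deficient) exposed to compounds; growth inhibition determined relative to vehicle.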
# [7] = at 5.0 µM (retest, dose inferred, filed as 0.5)
# [8] = at 50.0 µM (retest, dose inferred, filed as 5.0)
Structure (SMILES),"growth inhibition [1, 7]","growth inhibition [1, 8]",growth inhibition ([1]; at 50.0 µM),"growth inhibition [2, 7]","growth inhibition [2, 8]",growth inhibition ([2]; at 50.0 µM),"growth inhibition [3, 7]","growth inhibition [3, 8]",growth inhibition ([3]; at 50.0 µM),"growth inhibition [4, 7]","growth inhibition [4, 8]",growth inhibition ([4]; at 50.0 µM),"growth inhibition [5, 7]","growth inhibition [5, 8]",growth inhibition ([5]; at 50.0 µM),"growth inhibition [6, 7]","growth inhibition [6, 8]",growth inhibition ([6]; at 50.0 µM)
O=C1/C(=C/O)CCc2c1ccc1ccccc21,15%,98% (active),98.4% (active),9%,99% (active),99% (active),-9%,98% (active),99.1% (active),6%,99% (active),97.7% (active),10%,98% (active),98.9% (active),17%,98% (active),96.2% (active)
CC1CC(C)CC(NC2=NCCO2)C1 (stereo not given),13%,-5%,-4.1%,6%,-5%,22.2%,12%,13%,21.6%,11%,7%,27.6%,27%,15%,7.8%,8%,-12%,21.1%
O=C(O)c1cc2cc3ccccc3cc2cc1O,-1%,32%,73.3% (active),2%,34%,57.2%,3%,36%,81% (active),-1%,14%,55.2%,0%,22%,51.2%,-1%,27%,64.7%
Cc1cc(C)c(C(=O)/C=C/C(=O)c2ccccc2)c(C)c1,86% (active),95% (active),62.4%,89% (active),96% (active),78.1% (active),85% (active),96% (active),90.6% (active),51%,95% (active),47.2%,89% (active),96% (active),96% (active),93% (active),96% (active),92.7% (active)
CC1C=C(COC(=O)Nc2ccccc2)ON1c1ccccc1 (stereo not given),-2%,97% (active),98.2% (active),-3%,96% (active),98% (active),-2%,97% (active),98.2% (active),-4%,95% (active),98.3% (active),-8%,93% (active),98.5% (active),-1%,97% (active),97.8% (active)
Cc1c2c(c(C)c3ccncc13)S(=O)(=O)c1ccccc1-2,88% (active),87% (active),94.3% (active),52%,69%,36.2%,38%,65%,55.3%,39%,36%,28.9%,41%,33%,55%,75% (active),85% (active),79.9% (active)
CC(C)C(=O)OCC(C)(C)C1OCC(C)(C)C(C(C)C)O1 (stereo not given),11%,-9%,-5.55%,97% (active),5%,-3.85%,12%,3%,-1.55%,-19%,-6%,9%,98% (active),0%,1.15%,88% (active),-13%,4.85%
CCCCCCC(=O)OCc1ccc(-c2ccccc2)cc1,97% (active),99% (active),99% (active),98% (active),100% (active),99.4% (active),95% (active),100% (active),99.3% (active),26%,94% (active),99% (active),70% (active),99% (active),99.2% (active),99% (active),99% (active),99.2% (active)
Clc1ccc(N=Cc2c3ccccc3cc3ccccc23)c(Cl)c1,0%,-3%,79.7% (active),3%,2%,85.4% (active),-5%,5%,87.4% (active),15%,22%,31%,2%,29%,79.5% (active),-7%,44%,77.5% (active)
Cc1c2c(c(O)c3c(O)cccc13)C(=O)C1(O)C(=O)C(C(N)=O)C(O)C(N(C)C)C1C2 (stereo not given),27%,99% (active),65.7%,82% (active),100% (active),99.2% (active),-90%,100% (active),58%,66%,99% (active),98.7% (active),61%,99% (active),98.6% (active),70% (active),99% (active),99.1% (active)
